Test results published in ChEMBL document CHEMBL3988442, “University of Dundee, Small-Polar-MMV Screening Library” (2021).

Molecular target: T1, Tyrosyl-tRNA synthetase, putative (Trypanosoma cruzi (strain CL Brener)) (UniProt Q4DSP6)
T1 sequence (whole entry): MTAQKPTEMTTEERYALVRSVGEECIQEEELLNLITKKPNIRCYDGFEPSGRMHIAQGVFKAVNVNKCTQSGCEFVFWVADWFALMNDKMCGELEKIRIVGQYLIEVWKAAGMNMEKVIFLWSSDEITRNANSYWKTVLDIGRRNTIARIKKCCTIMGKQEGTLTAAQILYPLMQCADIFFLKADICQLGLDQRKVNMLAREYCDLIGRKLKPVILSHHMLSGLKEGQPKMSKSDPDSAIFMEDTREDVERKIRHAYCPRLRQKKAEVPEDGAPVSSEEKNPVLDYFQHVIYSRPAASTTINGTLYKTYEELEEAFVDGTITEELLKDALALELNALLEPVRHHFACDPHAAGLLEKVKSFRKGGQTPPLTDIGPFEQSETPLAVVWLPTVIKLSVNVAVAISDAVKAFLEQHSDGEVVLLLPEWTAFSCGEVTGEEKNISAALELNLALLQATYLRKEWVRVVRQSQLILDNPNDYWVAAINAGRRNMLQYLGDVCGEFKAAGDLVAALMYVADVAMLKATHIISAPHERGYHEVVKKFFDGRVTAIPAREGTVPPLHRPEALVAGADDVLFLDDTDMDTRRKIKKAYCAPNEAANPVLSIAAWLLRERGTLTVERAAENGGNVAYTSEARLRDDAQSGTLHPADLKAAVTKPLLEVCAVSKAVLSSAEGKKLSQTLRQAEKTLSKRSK
Experiment: Trypanosoma cruzi tyrosyl tRNA synthetase (TcYRS) _High Tyrosine SOP; further: in the data most compounds retested in dose-response had high values
Type: functional
Design: scale not given: direction of the effect not stated beside the values
Settings: 30 µM

| SMILES | Percent Effect [%] |
| --- | --- |
| COCCN1CCC2(CCCN(C(=O)c3cnoc3C)C2)C1=O (stereo not given) | 4.17 |
| CC(C)CCN1CCNC(=O)C1CC(=O)N1CCc2sccc2C1 (stereo not given) | 4.3 |
| O=C(CN1CCCCC1Cn1cncn1)NC1CCN(C2CC2)CC1 (stereo not given) | 2.65 |
| COCCC(=O)N1CCC2(COCc3cnc(-c4ccccc4)nc32)C1 (stereo not given) | -1.06 |
| Cc1cc(CN2CCc3nn(C(C)C)c(=O)cc3C2)no1 | 7.92 |
| Cc1cccc(Cn2ccc(NS(C)(=O)=O)n2)c1 | 6.45 |
| CN1CCN(Cc2ccccc2CNC(=O)c2ccc(Br)cc2F)CC1 | 5.38 |
| CCCC(=O)N1CCC(O)(Cn2c(CC)nc3ccccc3c2=O)CC1 | 4.3 |
| CN(CC1(O)CCCCC1)C1CCCN(Cc2noc(C3CC3)n2)C1 (stereo not given) | 4.43 |
| Cc1ccc(N2CCCN(C(=O)C(C(C)C)n3cncn3)CC2)nn1 (stereo not given) | 7.92 |
| CCc1nnc(CNCC2CCCN2c2cccnn2)o1 (stereo not given) | 8.33 |
| Cc1cc(NC(=O)CN2CCc3nn(C)c(=O)cc3C2)on1 | -6.32 |
| CCc1c(C(=O)NCC(=O)OCC2CC2)cnn1-c1ccc(C)cc1 | 6.4 |
| Fc1ccc(CN2CCCN(Cc3cscn3)CC2)cc1 | 8.57 |
| Cc1cc(C)n(CC(=O)N2CCC(NS(C)(=O)=O)CC2)n1 | 5.39 |
| CC(=O)NCCNC(=O)CN1CCN(Cc2nccn2C)C(C)C1 (stereo not given) | 7.92 |
| CSCCCN1CCCC1c1noc(C)n1 (stereo not given) | 14.2 |
| CCn1ccnc1CN1CCC(CNC(=O)c2ccc(C)nc2)C1 (stereo not given) | 8.6 |
| CC(=O)N1CC(Cc2nccc3ccn(C)c23)C1 | 1.06 |
| NC(=O)CN1CCC(NC(=O)c2ccn(-c3cccc(F)c3)n2)CC1 | 1.05 |

Molecular target: T1, Tyrosyl-tRNA synthetase, putative (Trypanosoma cruzi (strain CL Brener))
Experiment: Trypanosoma cruzi tyrosyl tRNA synthetase (TcYRS) SOP
Type: functional
Design: scale not given: direction of the effect not stated beside the values
Settings: 30 µM

| SMILES | Percent Effect [%] |
| --- | --- |
| O=C(NCCNc1ncccn1)N1CCN(Cc2cccnc2)CC1 | 23.5 |
| CC(C)N1CCC(N2CCN(C3CCC3)CC2CCO)CC1 (stereo not given) | 5.13 |
| COc1ccc(CN2CCCC(Cn3nc(C)nc3C)C2)cc1F (stereo not given) | 2.53 |
| Cc1cnn(CCCNC(=O)N2CCCCC(N3CCCC3)C2)c1 (stereo not given) | 19.5 |
| CCn1cc(NC(=O)NCC(c2cccs2)N(C)C)cn1 (stereo not given) | 19.5 |
| c1cnn(Cc2cn3c(n2)CN(Cc2nccs2)CC3)c1 | 26.9 |
| CCc1noc(C2CCN(C(=O)CCn3nc(C)cc3C)CC2)n1 | 16.1 |
| CC(C#N)CSc1ccccc1NCC(=O)Nc1ccc(F)cc1 (stereo not given) | -10 |
| CCc1nc(CN2CCCC(NCc3nnc(C4CC4)o3)C2)no1 (stereo not given) | 25.9 |
| CCc1ccc(CCC(=O)N2CCOCC2c2ncon2)cc1 (stereo not given) | 1.22 |
| CC(=O)N1CCN(c2cc(C3CN(C)CCO3)nc(C)n2)CC1 (stereo not given) | 14.3 |
| CN(C)CC1CSCCCN1C(=O)Nc1ccc(C(C)(C)C)cc1 (stereo not given) | 8.97 |
| Cc1n[nH]c(C2CN(C(=O)c3ccco3)CCO2)n1 (stereo not given) | 7.79 |
| Clc1ccccc1C1(c2ccnc(CC3CC3)n2)CCNCC1 | 16.1 |
| Cc1cc2cc(C(=O)N[C@@H]3CC[C@@H](N4CCOCC4)[C@@H]3O)ccc2o1 | 3.9 |
| CC(C)c1nnc2n1CCN(CC(=O)Nc1nncs1)C2 | 14.1 |
| CCc1noc(C)c1C(=O)N1CCCC1c1c(C)nn(C)c1OC (stereo not given) | 1.27 |
| COc1cc(C)nc(N2CCN(C(=O)c3ccc[nH]3)CC2)n1 | 6.17 |
| O=C(NCc1cccnc1)C1CC(=O)N(CC2CC2)C1 (stereo not given) | 21.2 |
| Fc1ccc(CN2CCO[C@H]3[C@H](OCC4CC4)CC[C@@H]32)cc1 | -30 |
| COCCN1CCC2(CCCN(C(=O)c3cnoc3C)C2)C1=O (stereo not given) | 3.7 |
| CC(C)CCN1CCNC(=O)C1CC(=O)N1CCc2sccc2C1 (stereo not given) | 8.64 |
| O=C(CN1CCCCC1Cn1cncn1)NC1CCN(C2CC2)CC1 (stereo not given) | 7.32 |
| COCCC(=O)N1CCC2(COCc3cnc(-c4ccccc4)nc32)C1 (stereo not given) | 3.85 |
| Cc1cc(CN2CCc3nn(C(C)C)c(=O)cc3C2)no1 | 8.54 |
| Cc1cccc(Cn2ccc(NS(C)(=O)=O)n2)c1 | 11.1 |
| CN1CCN(Cc2ccccc2CNC(=O)c2ccc(Br)cc2F)CC1 | 11.1 |
| CCCC(=O)N1CCC(O)(Cn2c(CC)nc3ccccc3c2=O)CC1 | 3.9 |
| CN(CC1(O)CCCCC1)C1CCCN(Cc2noc(C3CC3)n2)C1 (stereo not given) | 13.6 |
| Cc1ccc(N2CCCN(C(=O)C(C(C)C)n3cncn3)CC2)nn1 (stereo not given) | 25.6 |
